# Reference: PubChem BioAssay AID927 (National Center for Advancing Translational Sciences (NCATS), 2007)
# Hit rate of the full screen: of about 60,000 compounds, about 65 (0.1%) were called active. Calls come from the whole dose curve; as a rule, active = well fitted inhibition curve with a large enough effect; inconclusive = small, poorly fitted or top-dose-only effect; inactive = no such curve, though single readings can be large or run the other way. The entries come from a sample that favours actives as a whole.
# Target: Ubiquitin carboxyl-terminal hydrolase 2 (Homo sapiens) (UniProt O75604)
# Sequence (O75604 whole entry, looked up): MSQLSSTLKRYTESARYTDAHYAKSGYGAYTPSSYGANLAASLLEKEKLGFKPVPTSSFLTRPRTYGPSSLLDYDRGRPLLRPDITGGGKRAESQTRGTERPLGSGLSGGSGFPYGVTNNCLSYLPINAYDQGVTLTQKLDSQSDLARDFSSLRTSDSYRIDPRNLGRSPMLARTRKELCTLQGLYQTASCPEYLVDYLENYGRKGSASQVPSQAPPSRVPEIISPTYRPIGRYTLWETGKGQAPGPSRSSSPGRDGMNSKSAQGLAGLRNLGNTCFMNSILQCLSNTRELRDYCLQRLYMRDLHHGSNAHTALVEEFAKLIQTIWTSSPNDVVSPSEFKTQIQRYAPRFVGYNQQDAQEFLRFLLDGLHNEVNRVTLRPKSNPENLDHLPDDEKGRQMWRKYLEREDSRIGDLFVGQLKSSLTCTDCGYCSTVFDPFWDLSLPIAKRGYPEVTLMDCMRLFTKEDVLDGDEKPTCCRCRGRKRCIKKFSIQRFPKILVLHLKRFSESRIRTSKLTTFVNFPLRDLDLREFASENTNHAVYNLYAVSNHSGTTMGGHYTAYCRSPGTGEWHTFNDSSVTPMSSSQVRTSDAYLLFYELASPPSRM
# Assay: qHTS Assay for Inhibitors of Ubiquitin-specific Protease USP2a; note: nearly all actives have a fitted effect of over 60% in size
# Conditions: USP2a enzymatic assay; Potency: qHTS inhibition; series mostly up to 38.3 µM; activity change, negative = inhibition: at the top concentration
# Text: NIH Molecular Libraries Screening Centers Network [MLSCN]
# NIH Chemical Genomics Center [NCGC]
# PI Name: Nicholson, Ben. Progenra Inc, Malvern, PA
# Homeostasis of cellular proteins is maintained through a combination of synthesis and degradation. The pathway that accounts for the majority of protein degradation is the ubiquitin-proteasomal pathway. Ubiquitin (Ub) is highly conserved in all cells and the generation of a multi-Ub chain typically targets proteins for degradation by the proteasome. However, ubiquitination is highly reversible and dynamic. Deubiquitination, the reverse process, is catalyzed through the action of enzymes referred to as isopeptidases or deubiquitinating enzymes (DUBs). This group of enzymes is collectively responsible for maintaining adequate pools of free ubiquitin and regulating the ubiquitination status of cellular proteins. The class of DUBs referred to as the ubiquitin-specific proteases (USP) family functions endoproteolytically to cleave Ub chains from a wide range of protein substrates. USP2a deubiquitinates fatty acid synthase (FASN) which has recently been identified as an emerging oncology target. To identify inhibitors of USP2a a cell-free assay was employed.
# The reporter enzyme chosen is phospholipase A2 (PLA2), which has an absolute requirement for a free amino terminus. Thus, fusion of a UBL to the N-terminus of PLA2 inactivates PLA2. When the UBL-PLA2 reporter enzyme is cleaved by USP2, the activated reporter can subsequently act on its substrate, which is the commercially available NBD C6-HPC (Invitrogen). Thus, this coupled assay gives a fluorescent read-out, which is generated through the cleavage of the PLA2 reporter enzyme. The assay, developed by Progenra, Inc. uses Ub-PLA2 and USP2a at near equal and low (nM) amounts and has been licensed for sale by LifeSensors, Inc. as the Ub-IsoPro1 kit.
# NCGC Assay Protocol Summary:
# The assay buffer, prepared fresh at the day of the assay, contains 20mM Tris-HCl pH 8.0, 2mM CaCl2, 2mM beta-Mercaptoethanol, 0.1% DMSO. 3ul of 40nM (20nM final) USP2 core, which is stored on ice, is dispensed into a medium-binding black solid Kalypsys 1,536 well plate using the Kalypsys dispenser. The assay plate is then pinned with 23nL compound with the Kalypsys pintool in columns 5-48. The controls are pinned as follows: column 1&2 two-fold dilutions of 2M NEM in duplicate; column 3 DMSO; column 4 2M NEM (final concentration 38.2mM). The assay plate is incubated at RT for 30min. Subsequently, 3uL of 40nM (20nM final) Ub-PLA2 and 40uM (20uM final) NBD C6-HPC (stored on ice and protected from light) were dispensed into the plate using the Kalypsys dispenser. Plates were read immediately (0 Hour) on an Envision (Perkin Elmer) plate reader using the following wavelengths Ex 460nm /Em 535nm. Then, the assay plates were incubated for 2.5 hours and read again on the Envision using the same settings
# Data were normalized to the to AC100 inhibition (NEM). Concentration-response curves were fitted to the normalized data and the concentration-response curves were then classified based on curve quality (r2), response magnitude and degree of measured activity. The time zero reading was used to flag fluorescence artifacts.
# Keywords: ubiquitination, deubiquitination, proteases, profluorescent, MLSMR, MLSCN, NIH Roadmap, qHTS, NCGC
# Potency is the fitted concentration of half-maximal effect.
Structure (SMILES),Potency,"activity change, negative = inhibition"
C=CCSSCC=C,,-4.04% (inactive)
COc1ccc(C2Oc3c(I)c(OC)cc(OC)c3CC2O)cc1OC (stereo not given),,2.52% (inactive)
COC1CC(OC2CC[C@@]3(C=O)C4CC[C@]5(C)C(C6=CC(=O)OC6)CC[C@@]5(O)C4CC[C@]3(O)C2)OC(C)C1O (stereo not given in full),,0.885% (inactive)
Clc1ccc(C(c2ccc(Cl)cc2)n2cc[n+](C[C@@H](OCc3ccc(Cl)cc3Cl)c3ccc(Cl)cc3Cl)c2)cc1,25.1 µM (active),
COc1cc2c(cc1OC)[C@@H]1C(=O)c3ccc(O)c(CC=C(C)C)c3OC1CO2 (stereo not given in full),,-10.3% (inactive)
